Test [1] is described as follows: compounds binding Alexa647 anti-His antibody – biochemical, small-molecule microarray, 635 nm fluorescence, artefact control for SMM control protein annotation, primary screen (AID 1128).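 Note: score merges feature fluorescence with signal-to-noise for each printed compound spot.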 The settings on record: higher = more signal.
For test [2], the system named is Human papillomavirus type 1a E7 protein (residues 1-88). The test is described as follows: HPV1a E7 small-molecule binders, primary screen, biochemical, small-molecule microarray, residues 1-88, 635 nm (AID 1129). The settings on record: small-molecule microarray binding, fluorescence 635 nm; higher = more signal.
In test [3] the target is Focal adhesion kinase 1 (Homo sapiens) (UniProt Q05397). The test is described as follows: PTK2 protein binding on printed compound slides – biochemical, small-molecule microarray, 635/667 nm fluorescence, BSA, DTT, primary screen (AID 1130).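 Note: composite of spot emission at 667 nm and signal to noise over triplicate slides.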 The settings on record: 635 nm fluorescence, higher = more signal.
Test [4] concerns Fibrinogen (Alexa647-labelled). Kind of test: Alexa647-fibrinogen binding to printed small molecules – biochemical, small-molecule microarray, 635/667 nm fluorescence, artefact control for SMM control-protein annotation, profiling panel (AID 1131).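 Note: z-score merges 667 nm fluorescence with per-spot signal-to-noise over triplicate slides.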 The following applies: fibrinogen-A647 binding fluorescence, higher = more signal.
In test [5] the target is Follistatin (Homo sapiens) (UniProt P19883). Kind of test: FST protein binding to printed compounds – biochemical, small-molecule microarray, 635/667 nm fluorescence, primary screen (AID 1132). The settings on record: 635 nm fluorescence, higher = more signal.
Test [6] addresses Fibroblast growth factor 2 (Homo sapiens) (UniProt P09038). The test is described as follows: basic fibroblast growth factor binding to printed compounds – biochemical, small-molecule microarray, 635/667 nm fluorescence, primary screen (AID 1133). The settings on record: FGF2, fluorescence 635/667, higher = more signal.
Test [7] can be described thus: JC-1 mitochondrial potential readout, lung cancer cells – cell-based, A549, JC-1 fluorescence, basal, 24 h, 100 nL, profiling panel (AID 1138).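 Note: A549 lung adenocarcinoma cells under basal conditions with no added stimulus; test concentration not given here.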 The settings on record: higher = more signal.
A further test concerns Lefty1. Kind of test: Lefty1 protein binding to printed compounds – biochemical, small-molecule microarray, 635/667 nm fluorescence, primary screen (AID 1139). The settings on record: fluorescence 635/667, higher = more signal.
Test [8] deals with wheat germ agglutinin (Triticum aestivum), Alexa647-labelled. Kind of test: Alexa647-WGA lectin binding to printed small molecules – biochemical, small-molecule microarray, 635/667 nm fluorescence, artefact control for SMM control-protein annotation, profiling panel (AID 1140).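 Note: score merges 667 nm feature emission with signal to noise over triplicate slides.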 The settings on record: WGA-A647 binding, 635 nm fluorescence, higher = more signal.
Test [9] addresses Luciferin 4-monooxygenase (Photinus pyralis) (UniProt P08659). Kind of test: inhibition of purified Photinus pyralis luciferase – biochemical, luminescence, purified enzyme, 2006 set, primary screen (AID 1141).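 Note: cell-free assay with purified firefly luciferase at 100 ng per well in PBS; test concentration not given here.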 The following applies: purified firefly luciferase, SteadyGlo luminescence, 30 min; higher = more signal, called active from +8 up or from −8 down.
The test system of test [10] is Wnt5a (protein binding on small-molecule microarray). Kind of test: small molecules binding Wnt5a protein – biophysical, small-molecule microarray, 635/667 nm fluorescence, primary screen (AID 1142).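 Note: fluorescence read at 667 nm with signal to noise per printed feature.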 The settings on record: 635 nm fluorescence, higher = more signal.
Test [11] in a line: ATP-based viability of Huh7 replicon cells – cell-based, CellTiter-Glo luminescence, basal, 48 h, cytotoxicity control for HCV replication inhibitor project, primary screen (AID 1143).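 Note: Huh7 hepatoma cells carrying a hepatitis C replication reporter with no stimulus; test concentration not given here.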 The settings on record: higher = more signal, called active from +8 up or from −8 down. For orientation: A replicon is a self-replicating genome or part of one, used to study replication in cells.

Test [12] is described as follows: Pseudomonas biofilm growth suppression – PAO1 strain, BacTiter-Glo luminescence, LB-PBS, primary screen (AID 1144). The settings on record: P. aeruginosa PAO1 biofilm, 12 h, higher = more signal.
A short description of test [13]: basal CRE-LacZ reporter activity in PC12 – cell-based, unstimulated, primary screen (AID 1145). The following applies: no forskolin, luminescence, 4.5 h, higher = more signal, called active from +8 up or from −8 down.
Test [14] in a line: forskolin-driven CRE-LacZ activity in PC12 – cell-based, CRE-LacZ reporter, forskolin-stimulated, primary screen (AID 1146).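 Note: PC12 cells with 6xCRE LacZ reporter stimulated by forskolin 10 µM; beta-galactosidase reporter signal reflecting CREB driven transcription.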 The settings on record: luminescence, 4.5 h, higher = more signal, called active from +8 up or from −8 down.
In test [15] the target is Streptavidin (Streptomyces avidinii) (UniProt P22629). Kind of test: compounds binding control protein streptavidin – biophysical, small-molecule microarray, 635/667 nm fluorescence, artefact control for SMM compound annotation, primary screen (AID 1147).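 Note: signal reflects streptavidin binding to arrayed compounds as a control protein.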 The following applies: higher = more signal.
Test [16] is described as follows: probe aInhba binding on compound microarray – biochemical, small-molecule microarray, 635/667 nm fluorescence, primary screen (AID 1148).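 Note: score merges 667nm spot fluorescence with signal-to-noise for antibody binding to printed compounds.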 The settings on record: higher = more signal.
In test [17] the target is Torsin-1A (Homo sapiens) (UniProt O14656). Kind of test: TOR1A wild-type binding on microarray – cell lysate, small-molecule microarray, lysate, 635/667 nm, primary screen (AID 1149). The settings on record: COS7 hTOR1A-WT lysate, 635 nm fluorescence, higher = more signal.
Test [18] has the same target. The test is described as follows: torsin A mutant lysate binding on microarrays – cell lysate, small-molecule microarray, COS7 lysate, 635/667 nm fluorescence, primary screen (AID 1150).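 Note: score pools 667 nm emission and signal to noise measuring lysate protein binding.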 The settings on record: COS7 hTOR1A mutant lysate, 635 nm fluorescence, higher = more signal.
The subject of test [19] is Sonic hedgehog protein (Shh). The test is described as follows: Sonic hedgehog microarray binding compounds – biochemical, small-molecule microarray, 635/667 nm fluorescence, primary screen (AID 1151).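 Note: Shh protein binding to compounds spotted on small-molecule microarray slides; score combines spot fluorescence intensity with signal-to-noise across triplicate slides.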 The following applies: 635 nm fluorescence, higher = more signal.

Structures are written as SMILES. Active and inactive are the calls of the source. Unless noted, the rule behind the calls is not given here.

Torsin-1A (Homo sapiens), sequence (O14656 whole entry, looked up): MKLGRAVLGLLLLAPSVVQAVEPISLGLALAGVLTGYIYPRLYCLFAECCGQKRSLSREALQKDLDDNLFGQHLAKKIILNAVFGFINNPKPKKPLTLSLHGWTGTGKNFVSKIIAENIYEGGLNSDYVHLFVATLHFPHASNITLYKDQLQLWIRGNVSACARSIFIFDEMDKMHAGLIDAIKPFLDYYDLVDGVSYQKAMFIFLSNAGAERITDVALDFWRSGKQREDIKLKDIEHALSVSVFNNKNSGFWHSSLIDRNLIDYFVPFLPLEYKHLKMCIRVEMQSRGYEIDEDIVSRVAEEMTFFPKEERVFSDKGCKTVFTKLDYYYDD
Luciferin 4-monooxygenase (Photinus pyralis), sequence (P08659 whole entry, looked up): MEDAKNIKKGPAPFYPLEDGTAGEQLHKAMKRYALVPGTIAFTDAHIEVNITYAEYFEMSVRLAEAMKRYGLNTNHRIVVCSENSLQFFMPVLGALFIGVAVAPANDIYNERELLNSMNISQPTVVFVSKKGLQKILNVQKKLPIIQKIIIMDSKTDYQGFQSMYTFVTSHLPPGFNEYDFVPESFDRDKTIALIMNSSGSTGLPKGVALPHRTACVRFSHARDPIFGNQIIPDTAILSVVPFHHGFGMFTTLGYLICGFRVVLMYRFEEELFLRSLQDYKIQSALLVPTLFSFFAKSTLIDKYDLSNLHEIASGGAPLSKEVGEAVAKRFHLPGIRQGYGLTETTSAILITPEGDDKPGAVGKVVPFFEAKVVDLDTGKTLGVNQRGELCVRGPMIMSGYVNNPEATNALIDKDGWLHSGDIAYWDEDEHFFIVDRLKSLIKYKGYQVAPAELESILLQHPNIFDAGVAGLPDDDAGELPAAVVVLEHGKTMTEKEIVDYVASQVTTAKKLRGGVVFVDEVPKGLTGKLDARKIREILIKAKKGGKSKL
Follistatin (Homo sapiens), sequence (P19883 whole entry, looked up): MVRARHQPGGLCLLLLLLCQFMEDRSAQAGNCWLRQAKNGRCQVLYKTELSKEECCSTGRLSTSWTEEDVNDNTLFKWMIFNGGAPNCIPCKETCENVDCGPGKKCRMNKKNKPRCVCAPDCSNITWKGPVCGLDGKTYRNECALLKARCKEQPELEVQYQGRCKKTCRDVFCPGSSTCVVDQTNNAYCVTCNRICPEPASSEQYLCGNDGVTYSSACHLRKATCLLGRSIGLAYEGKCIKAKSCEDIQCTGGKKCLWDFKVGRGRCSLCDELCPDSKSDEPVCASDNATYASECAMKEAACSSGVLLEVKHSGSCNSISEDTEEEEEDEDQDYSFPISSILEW
Focal adhesion kinase 1 (Homo sapiens), sequence (Q05397 whole entry, looked up): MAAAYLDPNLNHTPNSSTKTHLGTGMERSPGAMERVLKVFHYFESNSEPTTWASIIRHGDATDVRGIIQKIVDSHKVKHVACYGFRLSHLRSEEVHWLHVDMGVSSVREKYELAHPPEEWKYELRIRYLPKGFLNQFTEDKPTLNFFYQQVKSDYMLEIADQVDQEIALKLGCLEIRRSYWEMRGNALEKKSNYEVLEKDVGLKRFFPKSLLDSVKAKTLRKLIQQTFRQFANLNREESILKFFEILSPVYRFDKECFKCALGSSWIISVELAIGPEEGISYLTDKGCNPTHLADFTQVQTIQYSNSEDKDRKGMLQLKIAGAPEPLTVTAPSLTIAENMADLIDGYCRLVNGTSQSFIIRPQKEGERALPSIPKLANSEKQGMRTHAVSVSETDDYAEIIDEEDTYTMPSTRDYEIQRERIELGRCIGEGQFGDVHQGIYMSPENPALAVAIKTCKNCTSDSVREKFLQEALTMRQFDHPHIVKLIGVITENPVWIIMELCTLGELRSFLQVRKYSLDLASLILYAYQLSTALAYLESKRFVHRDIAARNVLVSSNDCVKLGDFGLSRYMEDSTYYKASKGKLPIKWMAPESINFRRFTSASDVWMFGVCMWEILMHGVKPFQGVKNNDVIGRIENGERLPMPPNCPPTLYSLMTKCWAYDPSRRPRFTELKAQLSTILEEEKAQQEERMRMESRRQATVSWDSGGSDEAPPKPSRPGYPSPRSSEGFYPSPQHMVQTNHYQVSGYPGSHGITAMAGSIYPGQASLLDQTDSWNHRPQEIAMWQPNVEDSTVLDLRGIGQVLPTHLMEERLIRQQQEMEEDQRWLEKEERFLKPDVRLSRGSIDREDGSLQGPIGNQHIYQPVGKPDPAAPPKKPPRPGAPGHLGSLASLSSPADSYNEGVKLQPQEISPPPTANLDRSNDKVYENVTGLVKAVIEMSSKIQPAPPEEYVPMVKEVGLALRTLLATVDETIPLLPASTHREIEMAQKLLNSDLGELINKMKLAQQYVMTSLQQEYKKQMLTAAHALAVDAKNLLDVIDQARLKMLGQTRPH
Fibroblast growth factor 2 (Homo sapiens), sequence (P09038 whole entry, looked up): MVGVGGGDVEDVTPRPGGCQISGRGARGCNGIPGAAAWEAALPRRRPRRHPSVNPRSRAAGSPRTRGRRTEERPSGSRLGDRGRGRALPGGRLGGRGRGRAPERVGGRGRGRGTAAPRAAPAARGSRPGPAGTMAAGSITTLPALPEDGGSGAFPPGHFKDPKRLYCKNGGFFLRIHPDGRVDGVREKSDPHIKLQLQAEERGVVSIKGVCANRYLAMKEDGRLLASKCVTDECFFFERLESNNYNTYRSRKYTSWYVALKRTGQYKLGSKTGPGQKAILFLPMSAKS
Streptavidin (Streptomyces avidinii), sequence (P22629 whole entry, looked up): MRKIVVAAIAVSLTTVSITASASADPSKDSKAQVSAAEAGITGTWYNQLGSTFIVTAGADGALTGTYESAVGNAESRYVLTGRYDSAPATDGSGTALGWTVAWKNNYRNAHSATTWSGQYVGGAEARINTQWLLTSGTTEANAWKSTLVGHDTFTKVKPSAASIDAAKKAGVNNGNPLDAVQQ

As for `C#CCNC(=O)[C@H](Cc1ccccc1)NC(=O)[C@@H](N=[N+]=[N-])C(C)C`, the composite z-score in test [1] is 0.141; in test [2] it was 0.873; in [3], 0.146; in test [4] it was 0.694; in test [5] it was 0.127; in test [6] it was 0.524. For the same compound, the composite z-score in the test with Lefty1 was 0.343; in test [8] it was 0.349; in test [10] it was 0.0696; in [15], -0.0247; in test [16], -0.025; with Torsin-1A (Homo sapiens) [17], 0.0696. Further, the composite z-score with Torsin-1A (Homo sapiens) [18] amounted to 0.892; in test [19], 0.539. Moreover, the z-score in test [7] is 0.332; in test [9], -0.66 (inactive); in test [11], -0.0943 (inactive); in test [12] it was 0.0632 (inactive); in test [13] it was 0.0918 (inactive); in test [14], -0.462 (inactive).

For the compound `Cc1ccc(S[C@]2(C(=O)NCCN3CCOCC3)CC(=O)N(Cc3ccccc3C(F)(F)F)[C@@H]2c2ccc(CO)cc2I)cc1`, the composite z-score was 0.771 in test [1]; -0.0269 in test [2]; 0.167 in test [3]; -1.16 in test [4]; -0.562 in test [5]; -0.907 in test [6]. Moreover, the composite z-score in the test on Lefty1 was -0.87; in [8] it was -0.194; in [10], 0.0381; in test [15] it was -1.49; in [16], -0.157; in the test with Torsin-1A (Homo sapiens) [17], 0.174. For the same compound, the composite z-score with Torsin-1A (Homo sapiens) [18] was -0.38; in test [19] it was -0.245. The z-score in [7] was -0.695; in test [9], 0.622 (inactive); in test [11], -0.984 (inactive); in [12], -0.487 (inactive); in test [13] it was 0.299 (inactive); in test [14], 4.04 (inactive).

For the compound `CC(C)(C)OC(=O)CC[C@]1(C(=O)NCCN2CCOCC2)N=C(c2ccc(OCCCO)cc2)O[C@H]1c1ccccc1`, the composite z-score in [1] is 2.21; in test [2], 0.358; in [3], 0.75; in [4] it was 0.955; in test [5], -0.0269; in test [6] it was -0.397. The composite z-score is -0.964 in the test with Lefty1; 0.391 in test [8]; 0.298 in test [10]; 0.541 in [15]; 0.165 in [16]; -0.357 in the test with Torsin-1A (Homo sapiens) [17]. Besides, the composite z-score with Torsin-1A (Homo sapiens) [18] was 0.833; in test [19] it was -1.23. Besides, the z-score in test [7] was 1.21; in test [9], -1.16 (inactive); in test [11], 0.268 (inactive); in test [12], -0.375 (inactive); in test [13], -0.174 (inactive); in test [14] it was -0.266 (inactive).

On to `C=CC[C@@]1(C(=O)O)N=C(c2ccc(OCCCO)cc2)O[C@@H]1c1ccccc1`, for which the composite z-score was 3.53 in test [1]; 1.15 in test [2]; 0.3 in test [3]; -0.184 in test [4]; -0.759 in test [5]; -0.893 in test [6]. In addition, the composite z-score was -0.726 with Lefty1; 1.27 in [8]; 1.45 in test [10]; -1.72 in test [15]; -0.231 in test [16]; 4.37 with Torsin-1A (Homo sapiens) [17]. Moreover, the results for the composite z-score (with Torsin-1A (Homo sapiens) [18]; in test [19]) were 4.32 and -0.198, respectively. Moreover, the z-score was 0.959 in [7]; -0.171 (inactive) in test [9]; 0.0076 (inactive) in test [11]; -0.385 (inactive) in test [12]; -0.491 (inactive) in [13]; -1.2 (inactive) in [14].

Consider `COCCOC(=O)N1C(=O)[C@@]2(c3cc(C#CCC(C(=O)OC)C(=O)OC)ccc31)[C@H](c1ccc(OCCO)cc1)N1[C@H](c3ccccc3)[C@H](c3ccccc3)OC(=O)[C@H]1[C@@H]2C(=O)N1CCN(c2ncccn2)CC1`, for which the composite z-score in [1] is 1.94; in [2] it was 1.25; in [3] it was -0.0555; in [4], 0.947; in test [5], 1.36; in [6], 1.23. For the same compound, the composite z-score was determined as 1.29 in the test on Lefty1; 0.939 in [8]; 0.672 in [10]; 0.945 in test [15]; 0.122 in test [16]; 1.19 with Torsin-1A (Homo sapiens) [17]. Also, the composite z-score stood at 0.6 in the test with Torsin-1A (Homo sapiens) [18] and 2.09 in test [19]. The z-score was -1.48 in test [7]; -0.506 (inactive) in test [9]; -4.96 (inactive) in test [11]; -1.65 (inactive) in [12]; -1.42 (inactive) in [13]; -0.912 (inactive) in test [14].

These data come from PubChem BioAssay.
